LAP4-GFP MLPCN – alters LAP4-GFP fluorescence in TOR pathway yeast screen; S. cerevisiae LAP4-GFP multiplex, flow cytometry GFP, 3 h; median GFP as percent of DMSO wells; GFP response vs DMSO, % at 10 µM; 0.34% of 320,000 active; AID 2023;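 active = GFP response vs DMSO above a set limit, about the screen mean plus 3 SD, cut at about 150% in these data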
AGP1 TOR yeast – alters AGP1-GFP fluorescence in TOR pathway yeast screen | 0.02% of 320,000 active | S. cerevisiae AGP1-GFP multiplex flow cytometry, 3 h; GFP as percent of DMSO wells | GFP response vs DMSO, % at 10 µM | AID 2066;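 active = GFP response relative to DMSO above a set limit, near screen average plus 3 SD, cut at about 150% in these data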;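 note: median GFP channel fluorescence of the gated AGP1 strain per well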
RPL19A TOR yeast – modulators of TOR pathway RPL19A-GFP in S. cerevisiae; AID 2025; 0.3% of 330,000 active; S. cerevisiae RPL19A-GFP strain, flow cytometry, 3 h; hits give low values; percent response vs DMSO, % at 10 µM;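 active = percent response vs DMSO below 50%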;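 note: median channel GFP fluorescence of the barcoded RPL19A-GFP strain; ratio of sample median GFP to plate DMSO average so 100% = DMSO; lower means less RPL19A-GFP as with rapamycin TOR inhibition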
MEP2-GFP yeast – alters MEP2-GFP fluorescence in TOR pathway yeast screen. 0.51% of 330,000 active. S. cerevisiae MEP2-GFP strain, flow cytometry GFP, 3 h; 100% = DMSO control level. GFP response vs DMSO, % at 10 µM;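 active = GFP response versus DMSO above a set limit, roughly screen mean plus 3 SD, cut at about 180% in these data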;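 note: median GFP fluorescence of the barcode-gated MEP2-GFP cells per well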
CIT2-GFP yeast – yeast TOR pathway CIT2-GFP modulation. S. cerevisiae CIT2-GFP strain, flow cytometry, 3 h; 100 means same as DMSO wells. GFP response vs DMSO, % at 10 µM. 0.065% of 320,000 active. AID 2029;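 active = GFP response relative to DMSO above a set limit, near the screen mean plus 3 SD, cut at about 150% in these data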;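 note: ratio of well median GFP fluorescence to mean of DMSO wells on the plate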
LAP4 cherry2 – reconfirmed LAP4-GFP TOR pathway modulator in yeast; GFP response vs DMSO, % at 10 µM; AID 2621; 20% of 590 active; shares compounds with LAP4-GFP MLPCN; S. cerevisiae LAP4-GFP strain, flow cytometry GFP, 3 h;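 active = GFP signal as percent of the solvent control above about 150%, meaning raised reporter expression, limit read from the data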;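 note: ratio of well median GFP fluorescence to plate DMSO mean so 100% = DMSO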
MEP2-GFP pick2 – yeast MEP2-GFP modulation, second cherry pick; shares compounds with LAP4-GFP MLPCN; S. cerevisiae MEP2-GFP strain, flow cytometry GFP, 3 h; GFP response vs DMSO, % at 10 µM; 10% of 590 active; AID 2622;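 active = GFP signal above 150% of the solvent control wells, that is a rise of more than half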;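 note: median channel GFP fluorescence of all gated yeast cells per well; ratio of median GFP to plate DMSO average so 100% = DMSO level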
RPL19A-GFP pick2 – second confirmation of modulators of TOR reporter RPL19A-GFP in yeast | shares compounds with LAP4-GFP MLPCN | S. cerevisiae RPL19A-GFP strain, flow cytometry GFP, 3 h; hits give low values; 100% means same as DMSO wells | GFP response vs DMSO, % at 10 µM | 3% of 590 active | AID 2623;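 active = under 65% GFP response relative to DMSO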;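 note: median GFP channel fluorescence per well over the all cells gate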
CIT2 GFP CP2 – yeast CIT2-GFP TOR reporter modulation, second cherry pick. shares compounds with LAP4-GFP MLPCN. 8% of 590 active. S. cerevisiae CIT2-GFP strain, flow cytometry GFP, 3 h; DMSO control wells read 100%. GFP response vs DMSO, % at 10 µM;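 active = GFP response vs DMSO above about 150%, limit read from the data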;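 note: median green fluorescence per well over all gated yeast cells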
AGP1 GFP CP2 – yeast AGP1-GFP TOR reporter modulation, second cherry pick. AID 2643. 590 tested, under 10 active. shares compounds with LAP4-GFP MLPCN. S. cerevisiae AGP1-GFP strain, flow cytometry GFP, 3 h. percent response vs DMSO, % at 10 µM;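 active = over 150 percent of DMSO response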;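 note: median GFP channel fluorescence over all cells without mother daughter split; sample median GFP divided by mean DMSO control so 100% equals DMSO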
s288c autofluor – counter-screen for compound autofluorescence in yeast s288c cells; shares compounds with LAP4-GFP MLPCN; S. cerevisiae s288c, 520 nm autofluorescence, flow cytometry, 3 h; hits give high values; zero means same as solvent-only cells; fluorescence change (kMESF span) at 33 µM; 610 tested, under 10 active; AID 2757;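 active = fluorescence span over the dose series, or activity score, above about 33, limit read from the data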
Yeast autofl DR – counter-screen for autofluorescence of TOR hits in yeast s288c | shares compounds with LAP4-GFP MLPCN | 110 tested, under 10 active | fluorescence change (span) at 33 µM | S. cerevisiae s288c parental, compound autofluorescence, flow cytometry, 3 h;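 active = fluorescence change span, or the activity score built from it, above 25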
TORC1 bypass – stops wildtype yeast growth while TORC1 bypass cells still grow; growth rating (0-3) at 30 µM; AID 504456; S. cerevisiae BY4741 spot growth rating, 48-72 h; hits give low values; shares compounds with LAP4-GFP MLPCN; 120 tested, under 10 active;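 active = growth rating at most 1 for wild type yeast while the TORC1 bypass strain still grows fully, rated 3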
Active calls of the source: *; u = inconclusive; x = no result shown; [ ] = remark or other dose. Sampled rows, rich in hits. Any-hit rate of the full collection: about 0.93%.

SMILES	LAP4-GFP MLPCN	AGP1 TOR yeast	RPL19A TOR yeast	MEP2-GFP yeast	CIT2-GFP yeast	s288c autofluor	others
Cc1cccnc1Nc1nc(-c2ccccn2)cs1	104.3	63.2	61.9	103.0	67.2	2	LAP4 cherry2=165.3*;MEP2-GFP pick2=155.5*;RPL19A-GFP pick2=98.0;CIT2 GFP CP2=115.4;AGP1 GFP CP2=88.3
Cc1nn(C)cc1S(=O)(=O)Nc1cccc(Cl)c1	95.9	103.2	99.3	101.0	102.2	x
CCc1cc(C(=O)Nc2nc(-c3ccccn3)cs2)sc1C	207.6*	70.3	88.2	98.7	78.1	0.5	LAP4 cherry2=156.3*;MEP2-GFP pick2=113.5;RPL19A-GFP pick2=103.0;CIT2 GFP CP2=111.2;AGP1 GFP CP2=91.4
Cc1cc(-c2cc(C(=O)Nc3ccccc3)on2)nc(NCC2CC2)n1	108.3	86.8	98.1	92.5	95.5	x	LAP4 cherry2=102.2;MEP2-GFP pick2=120.5;RPL19A-GFP pick2=102.7;CIT2 GFP CP2=104.3;AGP1 GFP CP2=104.8
COc1ccc(Nc2cc(C)nc(NCc3ccccc3)n2)cc1	103.2	106.2	98.7	101.8	105.6	x
Nc1nc(Nc2cccc(F)c2)nc(NCCO)c1[N+](=O)[O-]	106.1	106.2	97.0	97.9	102.6	x
COC(=O)c1cccc(-c2cc(Nc3cc(C)[nH]n3)nc(NCc3ccccc3)n2)c1	x	x	x	x	x	x	TORC1 bypass=3
Cc1ccccc1N1C(=O)C(Cl)=C(N2CCN(c3ccccc3)CC2)C1=O	104.9	x	99.7	99.9	94.0	0.1
Cc1ccc(NC(=O)COC(=O)COc2cccc3c2OC(C)(C)C3)cc1C	166.7*[may fluoresce green]	91.4	106.7	212.2*[may fluoresce green]	157.5*[may fluoresce green]	x	LAP4 cherry2=98.1;MEP2-GFP pick2=99.8;RPL19A-GFP pick2=102.5;CIT2 GFP CP2=98.4;AGP1 GFP CP2=100.8
Cc1ccc(NS(=O)(=O)c2cccc(C(=O)O)c2)cc1S(=O)(=O)N1CCOCC1	87.9	94.0	97.1	103.9	100.8	x
O=C(NNC(=O)C1CCC1)c1ccccc1F	103.1	99.9	92.8	91.6	89.3	x
Cc1cc(-c2cc(C(=O)NCc3ccccc3)on2)nc(NC2CCCC2)n1	102.7	91.8	91.9	92.6	80.9	x	LAP4 cherry2=101.0;MEP2-GFP pick2=106.5;RPL19A-GFP pick2=99.4;CIT2 GFP CP2=104.0;AGP1 GFP CP2=96.4
COc1ccc(-c2cc(C)no2)cc1S(=O)(=O)N1CCCN(Cc2ccc(F)cc2)C1	87.1	72.7	51.5	128.6	102.7	x	LAP4 cherry2=100.0;MEP2-GFP pick2=99.8;RPL19A-GFP pick2=99.2;CIT2 GFP CP2=104.0;AGP1 GFP CP2=97.5
O=C(NCc1ccco1)C(=O)NCC1OCCN1C(=O)c1ccc(Cl)cc1 (stereo not drawn)	97.5	95.1	57.0	165.2	97.8	x	LAP4 cherry2=101.9;MEP2-GFP pick2=104.8;RPL19A-GFP pick2=99.6;CIT2 GFP CP2=100.7;AGP1 GFP CP2=98.6
N#Cc1ccccc1S(=O)(=O)N1CCN(CC(=O)Nc2ccccc2C(=O)NC2CC2)CC1	106.5	104.5	98.3	97.4	100.5	x
Cc1cccc(NC(=O)C(C)Sc2nc3nc(C)cc(C)n3n2)c1 (stereo not drawn)	100.2	101.3	96.0	104.9	100.1	x
O=C(CC1CCCC1)N1CCN(S(=O)(=O)c2ccccc2)CC1	82.3	23.5	91.2	116.6	u	x
O=C1Nc2ccc(Br)cc2/C1=C/C(=O)c1ccc2c(c1)OCO2	131.2	98.9	94.1	85.6	92.1	-0.4
C#CCOCCOCCOCCNc1nc(N2CCN(C(=O)CCCCCCCCCCNC(=O)[C@@H](CCC(=O)O)n3cc(CCCCCN)nn3)CC2)nc(N2CCN(C(=O)CCCCCCCCCCNC(=O)[C@H](CCCCN)n3cc(C[C@@H](C)CC)nn3)CC2)n1	198.4*	91.2	74.2	94.2	87.5	0.1	LAP4 cherry2=124.2;MEP2-GFP pick2=176.4*;RPL19A-GFP pick2=88.6;CIT2 GFP CP2=119.6;AGP1 GFP CP2=118.1
O=C(N/N=C/c1ccccc1)c1ccco1	118.8	108.4	98.1	98.2	101.6	x
COc1ccc(NC(=O)CN(C)C(=O)c2ccc(S(=O)(=O)Nc3ccccc3F)cc2)cc1	94.8	89.0	85.6	85.0	86.2	x
CCc1sc(C(=O)N2CCN(C(=O)c3ccccc3)CC2)cc1C	98.0	99.2	98.0	96.0	104.3	x
O=C(/C=C/c1ccnc2ccccc12)c1cccs1	172.4*	112.4	98.9	100.3	79.7	0
O=C(CCS(=O)(=O)c1ccccc1)Nc1nc(-c2ccccn2)cs1	97.1	96.0	97.3	96.8	93.4	-0.1	LAP4 cherry2=104.2;MEP2-GFP pick2=101.3;RPL19A-GFP pick2=98.7;CIT2 GFP CP2=100.1;AGP1 GFP CP2=100.0
COC1=C(N)C(=O)c2nc(-c3nc(C(=O)O)c(C)c(-c4ccc(OC)c(OC)c4O)c3N)ccc2C1=O	218.4*	67.4	59.9	132.1	71.1	x	LAP4 cherry2=308.6*;MEP2-GFP pick2=251.5*;RPL19A-GFP pick2=95.5;CIT2 GFP CP2=349.1*;AGP1 GFP CP2=98.1
SMILES	LAP4-GFP MLPCN	AGP1 TOR yeast	RPL19A TOR yeast	MEP2-GFP yeast	CIT2-GFP yeast	s288c autofluor	others
CCc1nnc(SCC(=O)N2CCCC(N3CCN(c4ccccc4C)CC3)C2)o1 (stereo not drawn)	101.6	96.5	103.8	98.5	95.2	x
COc1cccc(NC(=O)c2cccc(Cl)c2)c1	153.4*	74.8	95.5	91.7	64.7	x	LAP4 cherry2=103.8;MEP2-GFP pick2=104.8;RPL19A-GFP pick2=102.8;CIT2 GFP CP2=88.2;AGP1 GFP CP2=91.4
Cn1cc([N+](=O)[O-])c(C(=O)NC2CCCCCCC2)n1	103.1	97.8	96.2	90.3	95.8	x
CN(CC(=O)N1CCCC1)S(=O)(=O)c1ccc2ccccc2c1	94.3	103.3	99.4	97.0	108.5	x
O=[N+]([O-])c1cnc(Sc2ccncn2)s1	262.0*	101.2	85.8	116.0	98.5	6.73
Cc1cc(Nc2cc(Nc3ccccc3)nc(NCc3ccccc3)n2)n[nH]1	x	x	x	x	x	x	TORC1 bypass=3
Nc1nc(NCCc2ccccc2)nc(NCc2ccccc2)c1[N+](=O)[O-]	97.9	93.5	101.6	105.1	97.5	x
O=C(O)c1ccc(-c2nc(-c3ccccc3)c(-c3cccs3)[nH]2)cc1	105.0	104.6	110.4	104.6	111.9	x
N/C(=N\OC(=O)c1cccc(Br)c1)c1ccccc1	178.2*	63.1	93.4	103.5	119.5	0.1
CC1CCN(C(=O)c2ccc(NS(=O)(=O)c3ccc4[nH]c(=O)[nH]c4c3)cc2)CC1	109.3	109.9	98.0	104.4	95.1	x

Screening data: PubChem BioAssay, NMMLSC
